Source: PubChem BioAssay (several laboratories)
PriA SSB inh – K. pneumoniae PriA-SSBct interaction inhibition; AlphaScreen SSBct-PriA binding, biotinylated peptide; inhibition, % at 33 µM; 430,000 compounds, 0.6% hits; AID 1272365; in the data active = inhibition mostly above about 37%, no sharp cut-off; inactive = mostly below about 20%;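 also: plate controls were negative control peptide for no effect and reference peptide for full effect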
Sa ugtP lethal – growth inhibition of S. aureus ugtP deletion strain; S. aureus RN4220 ugtP deletion, OD600 growth, 16 h; growth inhibition, % (test concentration not listed); 330,000 compounds, 0.54% hits; AID 1259309; in the data active = growth inhibition above about 68%;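 also: plate controls were untreated wells for no effect and antibiotic for full effect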
RN4220 kill – kills Staphylococcus aureus RN4220 | S. aureus RN4220 growth, OD600, 16 h | inhibition, % (concentration not given with the values) | 330,000 compounds, 0.33% hits | AID 1259311; in the data active = inhibition above about 85%;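 also: plate controls were untreated cells for no effect and reference antibiotic for full effect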
The depositor's hits bear a star; ! = not active in a repeat. Most compounds without a hit are left out; they make up all but 1% or so of the library.

COc1c(N2CCNC(C)C2)c(F)cc2c(=O)c(C(=O)O)cn(C3CC3)c12 (stereo not drawn) was read as Sa ugtP lethal 100* and RN4220 kill 100*.
`COc1cc(C(=O)Nc2c3c(nn2C)CCC3)cc(OC)c1OC` gave PriA SSB inh 4.
Screening Cc1ccc(-c2nc3cccnc3s2)cc1NS(=O)(=O)c1ccc2c(c1)CCCC2 returned PriA SSB inh -15, Sa ugtP lethal 75 and RN4220 kill 5.
`CCSc1ccccc1C(=O)NCC1(O)CCCc2cc(OC)ccc21` (stereo not drawn) gave PriA SSB inh -10.
For COc1cccc(C(=O)Nc2nc3ccc(S(=O)(=O)N(C)C)cc3s2)c1OC the results were PriA SSB inh -17.
CNC[C@H](CC1CCCCC1)NC[C@H](CO)NCCc1cccc(C(F)(F)F)c1 was read as PriA SSB inh -3.
CC1CCc2c(N3CCC(O)CC3)c(F)cc3c(=O)c(C(=O)O)cn1c23 (stereo not drawn) was read as PriA SSB inh 2, Sa ugtP lethal 99* and RN4220 kill 99*.
Cc1cc(C)c2c(ccc3ccccc32)n1 was read as PriA SSB inh -10.
`N#C/C(=C\N1CCN(c2cccc(Cl)c2)CC1)C(=O)Nc1ccc(F)cc1` gave PriA SSB inh 0.
Screening Cc1c(N)c(C)c([N+](=O)[O-])c(C)c1[N+](=O)[O-] returned PriA SSB inh -11, Sa ugtP lethal 17 and RN4220 kill 13.
For COc1ccccc1CCNC(=O)N[C@H]1CC(=O)N(c2cccc(F)c2)C1 the results were PriA SSB inh -3.
CCOc1ccc(NC(=O)Cc2ccccc2)c([N+](=O)[O-])c1 was read as PriA SSB inh 43*, Sa ugtP lethal 16 and RN4220 kill 5.
Screening Cc1cc2ncc(NS(=O)(=O)CCOc3ccccc3)cn2n1 returned PriA SSB inh -5.
`O=C(NC(=S)N1CCCc2ccccc21)c1ccc(Cl)cc1` gave PriA SSB inh 19, Sa ugtP lethal -10 and RN4220 kill 0.
O=[N+]([O-])c1cccc(NN=Cc2ccc(N3CCOCC3)cc2)c1 was read as PriA SSB inh 52*, Sa ugtP lethal 2 and RN4220 kill -21.
Screening O=C(NC(=S)Nc1ccccc1Br)C1CC1 returned PriA SSB inh -25, Sa ugtP lethal 10 and RN4220 kill 5.
Screening C=CCOc1cccc(C2C(=C(O)c3ccc(F)cc3)C(=O)C(=O)N2CCN2CCOCC2)c1 (stereo not drawn) returned PriA SSB inh 4.
`O=C(Nc1ccccc1-c1nc2ccccc2o1)c1ccc(Cl)cc1` gave PriA SSB inh -3.
c1ccc(-c2nc(N3CCCC3)c3ccccc3n2)nc1 was read as PriA SSB inh 54.
Screening CCCNC(=O)Cn1nc(-c2ccc(OC)cc2)c2sc(C)nc2c1=O returned PriA SSB inh 7.
`c1ccc(-c2cccc(-c3ccccn3)n2)nc1` gave PriA SSB inh 104*, Sa ugtP lethal 7 and RN4220 kill 5.
CCCCCCCCCCCCCCCC(=O)NCCc1c[nH]c2ccccc12 was read as PriA SSB inh -13, Sa ugtP lethal 12 and RN4220 kill 1.
`CCCCc1ccc(NC(=O)c2cnccn2)cc1` gave PriA SSB inh -7, Sa ugtP lethal 13 and RN4220 kill 6.
For COc1ccc(-c2csc(COC(=O)C(C)(C)C)n2)cc1 the results were PriA SSB inh -6, Sa ugtP lethal 27 and RN4220 kill 7.
Screening O=C(/C=C/c1cccs1)OCC(=O)c1ccc(F)cc1 returned PriA SSB inh 12.
Screening O=C(COc1ccc(Cl)cc1)Nc1ncc([N+](=O)[O-])s1 returned PriA SSB inh 11, Sa ugtP lethal 98* and RN4220 kill 100*.
`CCCCN(CC)c1nc(-c2ccncc2)nc2ccccc12` gave PriA SSB inh -32, Sa ugtP lethal -15 and RN4220 kill -9.
Screening O=S(=O)(NCCCn1ccnc1)c1cccc2cnccc12 returned PriA SSB inh 41*.
`Cc1nc2c(ccc3nc(NC(=O)c4cc(-c5cccs5)nc5ccccc45)sc32)s1` gave PriA SSB inh -21.
For Cc1cc(C)c(NC(=O)c2cn3c4c(c(N5CCN(C)CC5)c(F)cc4c2=O)OCC3C)c(C)c1 (stereo not drawn) the results were PriA SSB inh -8, Sa ugtP lethal 61 and RN4220 kill 15.
Cc1cc(NC(=O)COc2ccccc2F)n(-c2nc3c(cnn3-c3cccc(C)c3C)c(=O)[nH]2)n1 was read as PriA SSB inh 43*.
`CN(N=Cc1ccc(Cl)cc1Cl)c1ncc(Cl)cc1C(F)(F)F` gave Sa ugtP lethal 54 and RN4220 kill -1.
`O=C(NCCn1cccc1)c1ncc(-c2ccccc2)o1` gave PriA SSB inh -14.
For Cc1cccc(NC(=O)NCCc2ccc3c(c2)CCCN3C)c1 the results were PriA SSB inh 56*.
`COC(=O)c1ccc(NC(=O)CSc2ncnc3c2[nH]c2ccc(F)cc23)cc1` gave PriA SSB inh -1.
Screening O=C(NCc1cccnc1)N(c1ccccc1)c1ccccc1 returned PriA SSB inh 37*.
For O=C(Nc1ccccc1[N+](=O)[O-])C(=O)N1CCN(Cc2ccc3c(c2)OCO3)CC1 the results were PriA SSB inh 50*.
Screening Cc1ccc(N=Nc2ccc(O)c3ncccc23)cc1 returned PriA SSB inh 11, Sa ugtP lethal -5 and RN4220 kill 36.
`COc1cc2c(=O)c(-c3ccc(Br)cc3)coc2cc1O` gave PriA SSB inh -3.
`CCN(CC)CCn1c2c(c(SCC(=O)Nc3ccc(F)cc3F)nc1=O)CCCC2` gave PriA SSB inh 8.
For NC1CCN(c2c(F)cc3c(=O)c(C(=O)O)cn(C4CC4)c3c2Cl)C1 (stereo not drawn) the results were PriA SSB inh -4, Sa ugtP lethal 100* and RN4220 kill 100*.
`CCS(=O)(=O)c1ccccc1C(=O)Nc1nc2c(OC)ccc(Cl)c2s1` gave PriA SSB inh 7.
`Oc1c(I)cc(I)c2cccnc12` gave PriA SSB inh 58*, Sa ugtP lethal 96* and RN4220 kill 95*.
`N#CC1=C(N)Oc2n[nH]c(-c3ccccn3)c2C1c1c(F)cccc1Cl` (stereo not drawn) gave PriA SSB inh 42*, Sa ugtP lethal 14 and RN4220 kill 18.
For O=C(CN1c2ccccc2Sc2ccccc21)NNC(=O)Nc1ccc(Cl)cc1 the results were PriA SSB inh -1, Sa ugtP lethal 68 and RN4220 kill 60.
Screening O=C(c1ccc(Br)cc1)c1ccc(N2CCOCC2)c([N+](=O)[O-])c1 returned PriA SSB inh 82*.
`CC(C)Oc1cccc(C(=O)NC(=S)Nc2ccc(N3CCN(C)CC3)cc2)c1` gave PriA SSB inh 12, Sa ugtP lethal 98* and RN4220 kill 6.
Screening COc1ccc(-c2cnnc(NN=Cc3c(C)nn(-c4ccccc4)c3Cl)n2)cc1 returned PriA SSB inh 2, Sa ugtP lethal -19 and RN4220 kill 4.
Screening CCOc1ncccc1C(=O)Nc1ccc2c(c1)CCCN2S(=O)(=O)CC returned PriA SSB inh 38*.
Screening COc1ccc(Cl)cc1C(=O)N1CCN(c2ncnc3c2nnn3-c2ccccc2)CC1 returned PriA SSB inh -1.
